# Test results taken from the supplement of paper PMC3334620.
# In all, about 33,000 sequences were measured (“E-score (-0.5 to 0.5)”: median about -0.012, highest 2% from about 0.27 on). The sample holds the highest values, similar sequences and a random draw of the others, so the mix is not that of the screen.
# Biological target: T1, Vhr1 (UniProt P40522)
# T1 sequence: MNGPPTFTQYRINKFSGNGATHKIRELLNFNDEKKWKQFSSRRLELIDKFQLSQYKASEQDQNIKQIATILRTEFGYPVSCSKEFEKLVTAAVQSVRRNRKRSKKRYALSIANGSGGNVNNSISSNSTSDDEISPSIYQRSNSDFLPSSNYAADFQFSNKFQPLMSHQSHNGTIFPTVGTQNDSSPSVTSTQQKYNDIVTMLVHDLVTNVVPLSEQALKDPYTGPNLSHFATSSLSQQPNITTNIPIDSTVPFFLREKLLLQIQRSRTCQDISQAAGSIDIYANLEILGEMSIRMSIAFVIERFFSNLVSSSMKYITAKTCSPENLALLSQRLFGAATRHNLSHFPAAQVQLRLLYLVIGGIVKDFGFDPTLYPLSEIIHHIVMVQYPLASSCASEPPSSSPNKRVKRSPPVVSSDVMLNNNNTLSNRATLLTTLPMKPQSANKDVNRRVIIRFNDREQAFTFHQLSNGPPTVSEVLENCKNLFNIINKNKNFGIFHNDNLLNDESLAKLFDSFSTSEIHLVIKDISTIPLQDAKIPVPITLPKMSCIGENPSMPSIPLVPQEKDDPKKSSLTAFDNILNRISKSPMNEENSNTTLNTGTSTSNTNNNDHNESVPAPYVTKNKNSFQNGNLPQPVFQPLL
# Experiment: PBM E-score (8-mer binding enrichment) (E-score (-0.5 to 0.5)); higher = stronger / more preferred TF binding
# Details: protein concentration: 200 nM; construct: GST-full length
# Outline: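 Yeast transcription factors carrying a GST tag, as full-length proteins or DNA-binding domains, were produced by PURExpress in vitro transcription/translation. About 100-200 nM protein was applied to universal all-10-mer Agilent arrays, double-stranded by primer extension on fresh or once-stripped slides. Bound protein was detected with fluorescent anti-GST, and scans were normalised with masliner. The Universal PBM Analysis Suite gave each ungapped eight-base word, pooled with its reverse complement, an E-score, a modified Wilcoxon-Mann-Whitney statistic.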
row,Sequence,PBM E-score
1,TAATCGTA,0.114
2,ATTAGCGA,0.142
3,AGAGAAGA,-0.148
4,AAAGATTT,-0.134
5,AAGTCGCA,0.173
6,ACGACTAC,0.209
7,AATGAGTC,0.426
8,CCTGATTC,0.367
9,CGGCGGGC,0.221
10,GCTAGTCC,-0.158
11,AGTCAACT,0.144
12,CACCCACG,0.249
13,ACGATTAG,0.045
14,GGTCGACA,-0.0223
15,CATACTCG,0.18
16,AGGAATCA,0.28
17,CCAGCTGG,0.301
18,ACGATAAT,0.0207
19,AGATTCCA,0.00955
20,AATGCTAT,-0.0368
21,CGGACTTA,-0.189
22,CGTGAGTC,0.428
23,CACCGCCC,0.293
24,GCAATCGA,-0.0515
25,CCTTGACC,-0.111

row,Sequence,PBM E-score
1,ACACACTC,0.293
2,CGTTTCAG,-0.0522
3,CGGAGTAC,0.0632
4,CGTGATCC,-0.0765
5,ACCTTGAT,0.0042
6,CCCAATAG,-0.0738
7,AATTGAGT,0.272
8,GTGACTGA,0.384
9,CCCGATGC,-0.18
10,CACAATGG,0.176
11,CAAACGAG,0.0174
12,GCAGTCTA,-0.0301
13,ACTCATAG,0.264
14,GGCCAGGA,-0.105
15,ACTACTAT,0.325
16,ACGCACAG,0.04
17,CCTATCTA,-0.245
18,AATTCGGA,0.0232
19,CTCCCCCC,-0.0954
20,AGTGTACG,0.163
21,GCACCTCC,-0.136
22,CCAAATCG,-0.166
23,CACCATGA,0.143
24,AACTTTTG,-0.205
25,GGACTAAC,-0.00735

row,Sequence,PBM E-score
1,CCCCCTAC,-0.185
2,ACATGAGC,0.0844
3,ACTCTTAA,-0.233
4,AGATGGGC,-0.0228
5,GCTGCGCC,0.0437
6,CATATCAG,-0.0382
7,ACTAGACG,-0.048
8,CGAGTTCC,0.0292
9,CGTCGACC,-0.00578
10,AGGTATGA,0.163
11,CACTCGAG,-0.029
12,GAGTCGCC,0.424
13,GCACACAC,0.178
14,ACCTGACT,0.374
15,AGGGGCGA,0.113
16,AACCAGAC,-0.00075
17,AGTATGAT,0.271
18,TGTCATAA,-0.0558
19,AAAGGCGT,-0.19
20,CCAATCAG,-0.0885
21,GCAGTGGC,0.0117
22,GGTGATGA,0.233
23,GTAGTTGA,0.277
24,ACCGGACT,-0.0358
25,CTAGTCAG,0.247

row,Sequence,PBM E-score
1,AACTCATC,0.209
2,AATGATTA,0.304
3,ATTTTAGC,-0.141
4,GCGACTCA,0.477
5,ATGAACCA,0.294
6,CACAATGA,0.286
7,CCGATCAC,0.0847
8,CAGTGTGA,0.285
9,AAGCTACC,0.00426
10,CTACTTCC,-0.0528
11,TCTTCACA,0.0437
12,ACATGTGC,0.117
13,CCGACTGA,-0.0635
14,CATGGAGA,0.155
15,CTATCGGA,-0.237
16,ACAGTACT,0.0536
17,CCGAGTCC,0.144
18,ACGACCTA,0.143
19,CAGGAGTA,-0.00382
20,CTTTCACC,-0.204
21,ACGAATCA,0.336
22,CGGTTGAC,-0.0106
23,TAAGCCTA,-0.259
24,GCAAGTCA,0.279
25,ACCCATGC,0.273

row,Sequence,PBM E-score
1,ATGCTTTG,0.0636
2,CTAAGGAC,-0.0588
3,GGATTTGA,-0.0695
4,TAGTCGAA,0.0212
5,CATAGTCA,0.37
6,CAGCCAGG,0.0621
7,GAGACTCA,0.36
8,ACATGTGG,0.278
9,ACTGAGCC,0.219
10,CCTAAGCA,-0.108
11,CCTAGTCG,0.0391
12,CGCGATTA,0.162
13,AAGTTCGG,-0.155
14,CCCCACCC,0.36
15,ACACACTG,0.163
16,AGTTTATG,-0.0791
17,AGTCGCAC,0.296
18,ACTCCCTC,0.0377
19,GAATCATA,0.397
20,ACATAGAT,-0.0848
21,GGCTCCTA,-0.136
22,ATGGGTGG,0.242
23,ATTTCTGA,-0.152
24,CTCACACC,0.0809
25,GCCTTAGA,-0.114

row,Sequence,PBM E-score
1,AGAGTATC,-0.0198
2,ATCATTAA,0.0987
3,GTATAGAC,0.145
4,TCTGCCAA,-0.205
5,GCCATGAA,0.0605
6,TACCGTCA,-0.0775
7,AAGTACTC,0.0478
8,CATCCGAG,0.15
9,CATCGATG,0.302
10,AATTGAGA,-0.0698
11,GCGCTCAC,0.0509
12,GGTTGTGA,0.143
13,CCCCCAGC,-0.15
14,CCAATGAA,-0.18
15,GCGAATCA,0.345
16,GACTATGC,0.233
17,CTCCCTAA,-0.107
18,ATCACACA,0.282
19,CCGTGGCG,0.189
20,AAGACTAG,-0.209
21,GGCGCTAC,-0.192
22,ATCTGATC,0.085
23,ACTTTTAT,-0.304
24,GGTCGAAC,0.00191
25,CGAAGTCA,0.203

row,Sequence,PBM E-score
1,ATCGCCTA,0.0387
2,CCGAGTAA,0.0614
3,ACTGGTCG,0.0753
4,AGAGACTG,0.0515
5,GAGTCAAC,0.403
6,CATTCACG,-0.114
7,GTGACTTA,0.259
8,AAGAATGG,-0.12
9,CCAGCTGC,-0.105
10,GATTCGCC,0.105
11,AACCCACT,0.246
12,AGTCGGCC,0.278
13,CACTCCAC,0.0458
14,ACACACCA,0.282
15,GATGACAA,-0.00976
16,ACCCATAT,0.296
17,AATCTAGA,-0.14
18,CGAGATTA,0.0687
19,CTGCACAC,0.045
20,AACGCGTC,-0.137
21,AGTCGCTC,0.237
22,GTTCATGA,0.142
